{"source": "PubChem BioAssay (NCI)", "key": {"[1]": {"assay": "NCI Yeast Anticancer Drug Screen. Data for the rad52 strain (AID 147);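 further: 0% = growth of vehicle-treated control cultures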", "conditions": "S. cerevisiae rad52 mutant growth inhibition, active compounds read high", "summary_of_the_method": "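Measured: yeast growth inhibition. System: strain with a defined DNA damage repair alteration. Reference: vehicle-treated control cultures.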"}, "[2]": {"assay": "NCI Yeast Anticancer Drug Screen. Data for the wt1 strain (AID 149);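 further: 0% = growth of vehicle-treated wt1 cultures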", "conditions": "S. cerevisiae wt1 strain (SPY 50644) growth inhibition, active compounds read high", "summary_of_the_method": "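Growth inhibition read against vehicle controls after compound exposure of the wt1 yeast strain.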"}, "[3]": {"assay": "NCI Yeast Anticancer Drug Screen. Data for the rad50EPP+ strain (AID 151);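 further: 0% = growth of vehicle-treated control cultures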", "conditions": "S. cerevisiae rad50 mutant strain, active compounds read high", "summary_of_the_method": "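One strain with a rad50 alteration (rad50EPP+) was compound-treated, its growth then compared to that of vehicle controls.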"}, "[4]": {"assay": "NCI Yeast Anticancer Drug Screen. Data for the mgt1 strain (AID 153)", "conditions": "S. cerevisiae mgt1 mutant growth inhibition, active compounds read high", "summary_of_the_method": "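After exposure of the mgt1 yeast mutant to compound, growth was measured and reported as inhibition compared with vehicle controls.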"}, "[5]": {"assay": "NCI Yeast Anticancer Drug Screen. Data for the rad50 strain (AID 155);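 further: 0% = growth of vehicle-only cultures of the same strain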", "conditions": "S. cerevisiae rad50 strain growth inhibition, active compounds read high", "summary_of_the_method": "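Readout: growth inhibition relative to vehicle-treated cultures. Compound exposure was carried out in a genetically defined yeast strain deficient in DNA damage repair.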"}, "[6]": {"assay": "NCI Yeast Anticancer Drug Screen. Data for the mec2-1 strain (AID 157)", "conditions": "S. cerevisiae mec2-1 strain, active compounds read high", "summary_of_the_method": "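Test agents were screened against the mec2-1 yeast strain, with defined DNA repair or cell cycle alteration. Growth was scored as inhibition against vehicle-only controls.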"}, "[7]": {"assay": "NCI Yeast Anticancer Drug Screen. Data for the sgs1 mgt1 strain (AID 161);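 further: 0% = growth of cultures given vehicle only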", "conditions": "S. cerevisiae sgs1 mgt1 strain, active compounds read high", "summary_of_the_method": "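Mutant yeast exposed to compound; growth scored against vehicle-only wells.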"}, "[8]": {"assay": "NCI Yeast Anticancer Drug Screen. Data for the CLN2oe strain (AID 163);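 further: 0% = growth of vehicle-only control cultures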", "conditions": "S. cerevisiae CLN2oe strain, active compounds read high", "summary_of_the_method": "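Here, growth inhibition in a cell-cycle-altered yeast strain after compound exposure was quantified against vehicle control growth.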"}, "[9]": {"assay": "NCI Yeast Anticancer Drug Screen. Data for the cln2 rad14 strain (AID 165);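 further: 0% = growth equal to vehicle treated cultures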", "conditions": "S. cerevisiae cln2 rad14 strain, active compounds read high", "summary_of_the_method": "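Growth of compound-exposed yeast (cln2 rad14 genotype) measured and expressed as inhibition relative to vehicle.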"}, "[10]": {"assay": "NCI Yeast Anticancer Drug Screen. Data for the bub3 strain (AID 167)", "conditions": "S. cerevisiae bub3 mutant strain, active compounds read high", "summary_of_the_method": "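Readout: yeast growth inhibition, expressed relative to vehicle-only wells. The test organism is a mutant strain from a panel with lesions in DNA repair or checkpoint genes.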"}, "[11]": {"assay": "NCI Yeast Anticancer Drug Screen. Data for the wt2 strain (AID 169);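 further: 0% = growth of vehicle-treated yeast cultures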", "conditions": "S. cerevisiae wt2 strain growth inhibition, active compounds read high", "summary_of_the_method": "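Genetically defined yeast strains from a DNA-repair/cell-cycle panel were used. Compound-exposed yeast growth was measured, and the inhibition was calculated relative to vehicle treatment.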"}, "[12]": {"assay": "NCI Yeast Anticancer Drug Screen. Data for the mlh1 strain (AID 171);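 further: 0% = growth of vehicle-treated control cultures of the same strain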", "conditions": "S. cerevisiae mlh1 strain growth inhibition, active compounds read high", "summary_of_the_method": "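Here the genetically defined yeast mutant is grown with each compound, and the extent to which its growth falls below that of vehicle-exposed cells is reported.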"}, "[13]": {"assay": "NCI Yeast Anticancer Drug Screen. Data for the sgs1 strain (AID 173);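 further: 0% = growth of vehicle-only control cultures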", "conditions": "S. cerevisiae sgs1 mutant, active compounds read high", "summary_of_the_method": "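Relative growth inhibition, referenced to vehicle, was determined in a yeast strain with a defined alteration affecting DNA damage repair or cell cycle control after compound exposure.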"}, "[14]": {"assay": "NCI Yeast Anticancer Drug Screen. Data for the mlh1 rad18 strain (AID 175)", "conditions": "S. cerevisiae mlh1 rad18 strain growth inhibition, active compounds read high", "summary_of_the_method": "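In this whole-cell yeast screen, a strain with altered DNA damage repair is challenged with compound, and its growth is measured against matched vehicle-treated controls.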"}, "[15]": {"assay": "NCI Yeast Anticancer Drug Screen. Data for the rad18 strain (AID 177)", "conditions": "S. cerevisiae rad18 mutant growth inhibition, active compounds read high", "summary_of_the_method": "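Screen uses a yeast strain with a defined lesion in DNA damage repair; compound effect is read as loss of growth compared to untreated vehicle cultures.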"}, "[16]": {"conditions": "at 5.0 µM (retest, dose inferred, filed as 0.5)"}, "[17]": {"conditions": "at 50.0 µM (retest, dose inferred, filed as 5.0)"}}, "note": "About 79,000 compounds went through this panel and 15% of them were active in at least one assay; those are over-represented in the sample as a whole. A number with no mark means an inactive call. The source made the active and inactive calls. No stated cut-off is given here; in the data, active means growth inhibition above about 70%; inactive means the rest."}
{"smiles": "Nc1ccc(N=Nc2ccc(-c3ccc(O)cc3)cc2)c2ccc(S(=O)(=O)O)cc12", "values": [{"measurement": "growth inhibition", "setting": "[1]; at 1.2 µM", "value": -3, "unit": "%"}, {"measurement": "growth inhibition", "setting": "[1]; at 3.7 µM", "value": 2, "unit": "%"}, {"measurement": "growth inhibition", "setting": "[1]; at 11.0 µM", "value": 17, "unit": "%"}, {"measurement": "growth inhibition", "setting": "[1]; at 33.0 µM", "value": 39, "unit": "%"}, {"measurement": "growth inhibition", "setting": "[1]; at 100.0 µM", "value": 54, "unit": "%"}, {"measurement": "growth inhibition", "setting": "[2]; at 1.2 µM", "value": 0, "unit": "%"}, {"measurement": "growth inhibition", "setting": "[2]; at 3.7 µM", "value": 1, "unit": "%"}, {"measurement": "growth inhibition", "setting": "[2]; at 11.0 µM", "value": 6, "unit": "%"}, {"measurement": "growth inhibition", "setting": "[2]; at 33.0 µM", "value": 10, "unit": "%"}, {"measurement": "growth inhibition", "setting": "[2]; at 100.0 µM", "value": 15, "unit": "%"}, {"measurement": "growth inhibition", "setting": "[3]; at 1.2 µM", "value": 7, "unit": "%"}, {"measurement": "growth inhibition", "setting": "[3]; at 3.7 µM", "value": 25, "unit": "%"}, {"measurement": "growth inhibition", "setting": "[3]; at 11.0 µM", "value": 67, "unit": "%"}, {"measurement": "growth inhibition", "setting": "[3]; at 33.0 µM", "value": "79% (active)"}, {"measurement": "growth inhibition", "setting": "[3]; at 100.0 µM", "value": "78% (active)"}, {"measurement": "growth inhibition", "setting": "[4]; at 1.2 µM", "value": 1, "unit": "%"}, {"measurement": "growth inhibition", "setting": "[4]; at 3.7 µM", "value": 0, "unit": "%"}, {"measurement": "growth inhibition", "setting": "[4]; at 11.0 µM", "value": 3, "unit": "%"}, {"measurement": "growth inhibition", "setting": "[4]; at 33.0 µM", "value": 6, "unit": "%"}, {"measurement": "growth inhibition", "setting": "[4]; at 100.0 µM", "value": 12, "unit": "%"}, {"measurement": "growth inhibition", "setting": "[5]; at 1.2 µM", "value": 1, "unit": "%"}, {"measurement": "growth inhibition", "setting": "[5]; at 3.7 µM", "value": 1, "unit": "%"}, {"measurement": "growth inhibition", "setting": "[5]; [16]", "value": 8, "unit": "%"}, {"measurement": "growth inhibition", "setting": "[5]; at 11.0 µM", "value": 17, "unit": "%"}, {"measurement": "growth inhibition", "setting": "[5]; at 33.0 µM", "value": 25, "unit": "%"}, {"measurement": "growth inhibition", "setting": "[5]; [17]", "value": 57, "unit": "%"}, {"measurement": "growth inhibition", "setting": "[5]; at 50.0 µM", "value": "82.9% (active)"}, {"measurement": "growth inhibition", "setting": "[5]; at 100.0 µM", "value": 43, "unit": "%"}, {"measurement": "growth inhibition", "setting": "[6]; at 1.2 µM", "value": 2, "unit": "%"}, {"measurement": "growth inhibition", "setting": "[6]; at 3.7 µM", "value": 3, "unit": "%"}, {"measurement": "growth inhibition", "setting": "[6]; [16]", "value": 15, "unit": "%"}, {"measurement": "growth inhibition", "setting": "[6]; at 11.0 µM", "value": 8, "unit": "%"}, {"measurement": "growth inhibition", "setting": "[6]; at 33.0 µM", "value": 14, "unit": "%"}, {"measurement": "growth inhibition", "setting": "[6]; [17]", "value": 10, "unit": "%"}, {"measurement": "growth inhibition", "setting": "[6]; at 50.0 µM", "value": 34.9, "unit": "%"}, {"measurement": "growth inhibition", "setting": "[6]; at 100.0 µM", "value": 23, "unit": "%"}, {"measurement": "growth inhibition", "setting": "[7]; [16]", "value": 1, "unit": "%"}, {"measurement": "growth inhibition", "setting": "[7]; [17]", "value": 15, "unit": "%"}, {"measurement": "growth inhibition", "setting": "[7]; at 50.0 µM", "value": 19.1, "unit": "%"}, {"measurement": "growth inhibition", "setting": "[8]; at 1.2 µM", "value": 1, "unit": "%"}, {"measurement": "growth inhibition", "setting": "[8]; at 3.7 µM", "value": 2, "unit": "%"}, {"measurement": "growth inhibition", "setting": "[8]; at 11.0 µM", "value": 0, "unit": "%"}, {"measurement": "growth inhibition", "setting": "[8]; at 33.0 µM", "value": -1, "unit": "%"}, {"measurement": "growth inhibition", "setting": "[8]; at 100.0 µM", "value": -3, "unit": "%"}, {"measurement": "growth inhibition", "setting": "[9]; [16]", "value": 45, "unit": "%"}, {"measurement": "growth inhibition", "setting": "[9]; [17]", "value": 13, "unit": "%"}, {"measurement": "growth inhibition", "setting": "[9]; at 50.0 µM", "value": 47.1, "unit": "%"}, {"measurement": "growth inhibition", "setting": "[10]; at 1.2 µM", "value": -1, "unit": "%"}, {"measurement": "growth inhibition", "setting": "[10]; at 3.7 µM", "value": -4, "unit": "%"}, {"measurement": "growth inhibition", "setting": "[10]; [16]", "value": 9, "unit": "%"}, {"measurement": "growth inhibition", "setting": "[10]; at 11.0 µM", "value": -2, "unit": "%"}, {"measurement": "growth inhibition", "setting": "[10]; at 33.0 µM", "value": 15, "unit": "%"}, {"measurement": "growth inhibition", "setting": "[10]; [17]", "value": 12, "unit": "%"}, {"measurement": "growth inhibition", "setting": "[10]; at 50.0 µM", "value": 38.4, "unit": "%"}, {"measurement": "growth inhibition", "setting": "[10]; at 100.0 µM", "value": -9, "unit": "%"}, {"measurement": "growth inhibition", "setting": "[11]; at 1.2 µM", "value": -1, "unit": "%"}, {"measurement": "growth inhibition", "setting": "[11]; at 3.7 µM", "value": 2, "unit": "%"}, {"measurement": "growth inhibition", "setting": "[11]; at 11.0 µM", "value": 5, "unit": "%"}, {"measurement": "growth inhibition", "setting": "[11]; at 33.0 µM", "value": 16, "unit": "%"}, {"measurement": "growth inhibition", "setting": "[11]; at 100.0 µM", "value": 21, "unit": "%"}, {"measurement": "growth inhibition", "setting": "[12]; at 1.2 µM", "value": 3, "unit": "%"}, {"measurement": "growth inhibition", "setting": "[12]; at 3.7 µM", "value": 3, "unit": "%"}, {"measurement": "growth inhibition", "setting": "[12]; at 11.0 µM", "value": 6, "unit": "%"}, {"measurement": "growth inhibition", "setting": "[12]; at 33.0 µM", "value": -19, "unit": "%"}, {"measurement": "growth inhibition", "setting": "[12]; at 100.0 µM", "value": 18, "unit": "%"}, {"measurement": "growth inhibition", "setting": "[13]; at 1.2 µM", "value": 2, "unit": "%"}, {"measurement": "growth inhibition", "setting": "[13]; at 3.7 µM", "value": 8, "unit": "%"}, {"measurement": "growth inhibition", "setting": "[13]; at 11.0 µM", "value": 20, "unit": "%"}, {"measurement": "growth inhibition", "setting": "[13]; at 33.0 µM", "value": 37, "unit": "%"}, {"measurement": "growth inhibition", "setting": "[13]; at 100.0 µM", "value": 40, "unit": "%"}, {"measurement": "growth inhibition", "setting": "[14]; [16]", "value": 5, "unit": "%"}, {"measurement": "growth inhibition", "setting": "[14]; [17]", "value": 43, "unit": "%"}, {"measurement": "growth inhibition", "setting": "[14]; at 50.0 µM", "value": 55.1, "unit": "%"}, {"measurement": "growth inhibition", "setting": "[15]; at 1.2 µM", "value": -4, "unit": "%"}, {"measurement": "growth inhibition", "setting": "[15]; at 3.7 µM", "value": 11, "unit": "%"}, {"measurement": "growth inhibition", "setting": "[15]; at 11.0 µM", "value": 48, "unit": "%"}, {"measurement": "growth inhibition", "setting": "[15]; at 33.0 µM", "value": 69, "unit": "%"}, {"measurement": "growth inhibition", "setting": "[15]; at 100.0 µM", "value": "72% (active)"}]}
